Test results: PubChem BioAssay (NCI)
Compounds without any hit were thinned out: in the full panel of roughly 83,000, 20% have a hit.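 Compound tested at a single concentration for 48 hours in 96-well plates; a percent growth value below 10 was scored as active.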 The source made the active and inactive calls.

Columns and labels:
Experiment in all cases: NCI-60 one-dose screen, 48 h (100 = growth as untreated, 0 = no growth, -100 = all killed)
Conditions in all cases: 10 µM unless noted
SR leukemia = tested on: SR leukemia
RPMI-8226 leukemia = tested on: RPMI-8226 leukemia
OVCAR-8 ovarian = tested on: OVCAR-8 ovarian
OVCAR-5 ovarian = tested on: OVCAR-5 ovarian
OVCAR-4 ovarian = tested on: OVCAR-4 ovarian
SK-OV-3 ovarian = tested on: SK-OV-3 ovarian
IGROV1 ovarian = tested on: IGROV1 ovarian
OVCAR-3 ovarian = tested on: OVCAR-3 ovarian
HS 578T breast = tested on: HS 578T breast
NCI/ADR-RES ovarian = tested on: NCI/ADR-RES ovarian

Measured: growth

O=CN1N=C(c2cccc(Nc3ccnc4cc(Cl)ccc34)c2)CC1c1ccccc1 (stereo not given)
active: SR leukemia 9.69% | SK-OV-3 ovarian 8.25% | OVCAR-3 ovarian -12.9% | HS 578T breast 1.24% | NCI/ADR-RES ovarian 3.37%
inactive: RPMI-8226 leukemia 27.7% | OVCAR-8 ovarian 38% | OVCAR-5 ovarian 36.3% | OVCAR-4 ovarian 41.2% | IGROV1 ovarian 28.9%

Cn1c(=O)c2nc(/C=C/c3ccccc3)c(=O)[nH]c2n(C)c1=S
inactive: SR leukemia 111% | RPMI-8226 leukemia 110% | OVCAR-8 ovarian 105% | OVCAR-5 ovarian 110% | OVCAR-4 ovarian 107% | SK-OV-3 ovarian 118% | IGROV1 ovarian 107% | OVCAR-3 ovarian 116% | HS 578T breast 107% | NCI/ADR-RES ovarian 106%

Nc1ncnc2c1C(c1ccccc1)c1ccc3ccccc3c1O2 (stereo not given)
inactive: SR leukemia 55.1% | RPMI-8226 leukemia 80.8% | OVCAR-8 ovarian 79.6% | OVCAR-5 ovarian 99% | OVCAR-4 ovarian 86.5% | SK-OV-3 ovarian 64.7% | IGROV1 ovarian 77.8% | OVCAR-3 ovarian 93.9% | HS 578T breast 93.7% | NCI/ADR-RES ovarian 80.9%

CSc1nc(N)c(NS(=O)(=O)c2ccc(C(C)=O)cc2)c(=O)[nH]1
inactive: SR leukemia 119% | RPMI-8226 leukemia 110% | OVCAR-8 ovarian 107% | OVCAR-5 ovarian 104% | OVCAR-4 ovarian 117% | SK-OV-3 ovarian 117% | IGROV1 ovarian 106% | OVCAR-3 ovarian 105% | HS 578T breast 105% | NCI/ADR-RES ovarian 96.8%

Oc1c(I)cc(I)cc1CNCCN(Cc1ccccn1)Cc1ccccn1
active: SR leukemia -9.62% | RPMI-8226 leukemia -12.3% | OVCAR-8 ovarian -19.7% | OVCAR-5 ovarian -24.3% | OVCAR-4 ovarian -48.5% | SK-OV-3 ovarian -74.7% | IGROV1 ovarian -66.3% | OVCAR-3 ovarian -59.7% | HS 578T breast -11.3% | NCI/ADR-RES ovarian -18.4%

CNc1nnc2n(-c3ccccc3)c(=O)c3cnn(-c4ccccc4)c3n12
inactive: SR leukemia 65.2% | RPMI-8226 leukemia 85.3% | OVCAR-8 ovarian 95.7% | OVCAR-5 ovarian 99.3% | OVCAR-4 ovarian 107% | SK-OV-3 ovarian 68.4% | IGROV1 ovarian 94.8% | OVCAR-3 ovarian 104% | HS 578T breast 97.4% | NCI/ADR-RES ovarian 96.6%

CCOc1ccccc1Cn1ccnc1CCc1c(Cl)c(O)cc(O)c1C(=O)OC
inactive: SR leukemia 91.5% | RPMI-8226 leukemia 86.9% | OVCAR-8 ovarian 97.7% | OVCAR-5 ovarian 95.8% | OVCAR-4 ovarian 114% | SK-OV-3 ovarian 91.9% | IGROV1 ovarian 94.8% | OVCAR-3 ovarian 106% | HS 578T breast 107% | NCI/ADR-RES ovarian 93.5%

Ic1ccc(OCCCCn2ccnc2)cc1
inactive: SR leukemia 45.1% | RPMI-8226 leukemia 73.5% | OVCAR-8 ovarian 95.5% | OVCAR-5 ovarian 64.4% | OVCAR-4 ovarian 44.7% | SK-OV-3 ovarian 80.9% | IGROV1 ovarian 71.9% | OVCAR-3 ovarian 39.2% | HS 578T breast 90.2% | NCI/ADR-RES ovarian 90.7%

N#Cc1ccc(O)c(C2=NCC(c3cccc(Oc4ccccc4)c3)O2)c1 (stereo not given)
active: SK-OV-3 ovarian -1.44% | NCI/ADR-RES ovarian 2.42%
inactive: SR leukemia 19.7% | RPMI-8226 leukemia 28.1% | OVCAR-8 ovarian 12.9% | OVCAR-5 ovarian 55.5% | OVCAR-4 ovarian 18.3% | IGROV1 ovarian 19.2% | OVCAR-3 ovarian 27.3% | HS 578T breast 52.6%

C#CCOc1cccc(Nc2ncnc3cc(NC(=O)C=C)ccc23)c1
active: OVCAR-8 ovarian 4.37% | IGROV1 ovarian 6.96% | OVCAR-3 ovarian 6.09%
inactive: SR leukemia 13% | RPMI-8226 leukemia 13.3% | OVCAR-5 ovarian 54.3% | OVCAR-4 ovarian 45.5% | SK-OV-3 ovarian 29.6% | HS 578T breast 18.2% | NCI/ADR-RES ovarian 14.9%

CN(C)CC1CCC(CN(C)C)C1=O (stereo not given)
inactive: SR leukemia 59.7% | RPMI-8226 leukemia 62.2% | OVCAR-8 ovarian 105% | OVCAR-5 ovarian 122% | OVCAR-4 ovarian 115% | SK-OV-3 ovarian 105% | IGROV1 ovarian 115% | OVCAR-3 ovarian 132% | HS 578T breast 105% | NCI/ADR-RES ovarian 117%

COc1cc2c(c(OC)c1OC)CCC(c1cccc(NC(=O)c3ccc(Br)cc3)c1)O2 (stereo not given)
inactive: SR leukemia 35% | RPMI-8226 leukemia 56.8% | OVCAR-8 ovarian 85.3% | OVCAR-5 ovarian 93.3% | OVCAR-4 ovarian 67.4% | SK-OV-3 ovarian 75% | IGROV1 ovarian 71% | OVCAR-3 ovarian 90.8% | HS 578T breast 90.4% | NCI/ADR-RES ovarian 84.1%

O=C1Nc2ccccc2/C1=C/c1nc2ccccc2c(=O)[nH]1
inactive: SR leukemia 31% | RPMI-8226 leukemia 85.9% | OVCAR-8 ovarian 93.4% | OVCAR-5 ovarian 125% | OVCAR-4 ovarian 94.5% | SK-OV-3 ovarian 96% | IGROV1 ovarian 69.5% | OVCAR-3 ovarian 90.9% | HS 578T breast 93.4% | NCI/ADR-RES ovarian 97%

O=C(/C=C/c1cccs1)Nc1ncc(Cc2ccccc2F)s1
inactive: SR leukemia 26.1% | RPMI-8226 leukemia 23.7% | OVCAR-8 ovarian 29.8% | OVCAR-5 ovarian 34.5% | OVCAR-4 ovarian 48% | SK-OV-3 ovarian 27.5% | IGROV1 ovarian 35.4% | HS 578T breast 16% | NCI/ADR-RES ovarian 11.6%
active: OVCAR-3 ovarian -6.37%

CC(=O)N1N=C(c2ccc(C(F)(F)F)c(F)c2)CC1c1[nH]c(C)c(C(=O)NCC(F)(F)F)c1C (stereo not given)
inactive: SR leukemia 86.9% | RPMI-8226 leukemia 90.7% | OVCAR-8 ovarian 41.9% | OVCAR-5 ovarian 79.3% | OVCAR-4 ovarian 13.6% | SK-OV-3 ovarian 75.2% | IGROV1 ovarian 69.5% | OVCAR-3 ovarian 68.3% | HS 578T breast 31.8% | NCI/ADR-RES ovarian 78.5%

COc1ccc(C(=O)/C=C/c2c(C(F)(F)F)nc3ccccn23)cc1OC
inactive: OVCAR-8 ovarian 10.9% | SK-OV-3 ovarian 17.3% | IGROV1 ovarian 17.3%
active: SR leukemia -9.91% | RPMI-8226 leukemia 6.41% | OVCAR-5 ovarian 9.01% | OVCAR-4 ovarian 5.92% | OVCAR-3 ovarian -51.3% | HS 578T breast 4.59% | NCI/ADR-RES ovarian -22.7%

CC(C)c1ccc(C(=O)Nc2nc3ccc(O)c(CN(C)C)c3s2)cc1
inactive: SR leukemia 32.9% | RPMI-8226 leukemia 70.1% | OVCAR-8 ovarian 82.8% | OVCAR-5 ovarian 70.1% | OVCAR-4 ovarian 74.4% | SK-OV-3 ovarian 90.8% | IGROV1 ovarian 80.7% | OVCAR-3 ovarian 91.3% | HS 578T breast 86.8% | NCI/ADR-RES ovarian 87.8%

CSc1nc2ccccc2cc1/C=[N+](\[O-])c1ccccc1
inactive: SR leukemia 22.1% | RPMI-8226 leukemia 14.5% | OVCAR-8 ovarian 39.5% | OVCAR-5 ovarian 91.1% | OVCAR-4 ovarian 70.8% | SK-OV-3 ovarian 87.3% | IGROV1 ovarian 77.3% | OVCAR-3 ovarian 66.9% | HS 578T breast 74.1% | NCI/ADR-RES ovarian 28.5%

COc1ccc(CNc2c3ccccc3nc3ccccc23)cc1
active: SR leukemia 6.96%
inactive: RPMI-8226 leukemia 15.8% | OVCAR-8 ovarian 27.7% | OVCAR-5 ovarian 46.4% | OVCAR-4 ovarian 40.3% | SK-OV-3 ovarian 53.8% | IGROV1 ovarian 27.2% | OVCAR-3 ovarian 48.1% | HS 578T breast 58% | NCI/ADR-RES ovarian 38.8%

O=C1Nc2ccccc2/C1=C/c1cccn1CCCCn1c2ccccc2c(=O)c2ccccc21
inactive: SR leukemia 80.1% | RPMI-8226 leukemia 33.5% | OVCAR-8 ovarian 58.8% | OVCAR-5 ovarian 77.9% | OVCAR-4 ovarian 65.8% | SK-OV-3 ovarian 94.6% | IGROV1 ovarian 77.3% | OVCAR-3 ovarian 86.7% | HS 578T breast 86.3% | NCI/ADR-RES ovarian 73.9%

Cc1ccc(Nc2cc(N)nc(N)n2)cc1Cl
inactive: SR leukemia 108% | RPMI-8226 leukemia 81.6% | OVCAR-8 ovarian 94.5% | OVCAR-5 ovarian 94.6% | OVCAR-4 ovarian 90.3% | SK-OV-3 ovarian 93.8% | IGROV1 ovarian 91% | OVCAR-3 ovarian 96.7% | HS 578T breast 98.3% | NCI/ADR-RES ovarian 97%

COC12C=C/C(=C(/C(=O)OCc3ccncc3)C(=O)CCCCCCCCC3(OC)C=C/C(=C(/C(=O)OCc4ccncc4)C(=O)CCCCCCCC1)O3)O2
inactive: OVCAR-8 ovarian 14.7% | SK-OV-3 ovarian 40.1% | HS 578T breast 34.6%
active: SR leukemia -16.2% | RPMI-8226 leukemia -24.7% | OVCAR-5 ovarian -20.7% | OVCAR-4 ovarian -2.29% | IGROV1 ovarian -32.2% | OVCAR-3 ovarian -74.3% | NCI/ADR-RES ovarian 5.85%

CC1=C([Se]CC(OC(=O)CC[Se]c2ccccc2)C(=O)NC(C)(C)C)C(=O)c2ccccc2C1=O (stereo not given)
active: SR leukemia -27.7% | OVCAR-8 ovarian -82% | OVCAR-5 ovarian -63.1% | OVCAR-4 ovarian -83.6% | SK-OV-3 ovarian -98.3% | IGROV1 ovarian -19.2% | OVCAR-3 ovarian -95.9% | HS 578T breast -19.1% | NCI/ADR-RES ovarian -36.3%
inactive: RPMI-8226 leukemia 14.8%

CS(=O)(=O)Nc1cncc(-c2ccc3ncnc(Nc4cncc(Cl)c4)c3c2)c1
inactive: SR leukemia 87.9% | RPMI-8226 leukemia 102% | OVCAR-8 ovarian 87.1% | OVCAR-5 ovarian 74.3% | OVCAR-4 ovarian 108% | SK-OV-3 ovarian 81.8% | IGROV1 ovarian 69.8% | OVCAR-3 ovarian 52.9% | HS 578T breast 56.6% | NCI/ADR-RES ovarian 95.7%

C=CC(=O)N1CCN(c2cccc(Oc3nccc(Nc4nnc(-c5ccc(Br)cc5)s4)n3)c2)CC1
inactive: SR leukemia 29.9% | RPMI-8226 leukemia 50.4% | OVCAR-8 ovarian 66% | OVCAR-5 ovarian 89.9% | OVCAR-4 ovarian 88.9% | SK-OV-3 ovarian 80.2% | IGROV1 ovarian 55.9% | OVCAR-3 ovarian 19.2% | HS 578T breast 67.5% | NCI/ADR-RES ovarian 48.4%

COc1ccc(OC)c(Nc2nnc(-c3ccc(O)c(OC)c3)o2)c1
inactive: SR leukemia 52.4% | RPMI-8226 leukemia 75% | OVCAR-8 ovarian 83.6% | OVCAR-5 ovarian 70% | OVCAR-4 ovarian 63.1% | SK-OV-3 ovarian 53.4% | IGROV1 ovarian 19.9% | OVCAR-3 ovarian 70.6% | HS 578T breast 39.6% | NCI/ADR-RES ovarian 68.7%

CCSc1oc(-c2ccccc2)nc1[P+](c1ccccc1)(c1ccccc1)c1ccccc1
inactive: OVCAR-5 ovarian 27.6% | OVCAR-4 ovarian 13.1% | HS 578T breast 18.4% | NCI/ADR-RES ovarian 67.4%
active: SR leukemia 1.17% | RPMI-8226 leukemia -18.9% | OVCAR-8 ovarian 7.86% | SK-OV-3 ovarian -16.1% | IGROV1 ovarian 5.02% | OVCAR-3 ovarian 3.17%
